Shown are actives, neighbours in structure and some others; about 3.5% of the full set was active somewhere.
GPR151 activ: human GPR151 activation | PathHunter beta-arrestin GPR151 cells, luminescence | activation, % at 11.2 µM | 1% of 650,000 active | AID 1508602; in the data active = activation above about 4.9%;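 also: 0% = median of compound wells and 100% = cells with positive control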
TEAD-YAP inh: TEAD-YAP interaction inhibition; AID 1259422; 1.4% of 640,000 active; HEK-TIYL cells, TEAD-Gal4/YAP UAS-luciferase luminescence; inhibition, % at 9.12 µM; in the data active = inhibition above about 32%;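 also: 0% = median of test compound wells and 100% = reference inhibitor wells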
MITF inh: inhibitors of human MITF. 0.91% of 650,000 active. O75030. AlphaScreen MITF homodimerization, bead proximity signal. inhibition, % at 2.6 µM. AID 1259374; in the data active = inhibition above about 50%;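 also: 0% = vehicle wells with protein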
FBW7 act: activators of human E3 ligase FBW7; Q969H0; AlphaScreen FBW7–phospho-cyclin E peptide binding, activator screen; normalized activity (activation), % at 26.1 µM; 0.13% of 650,000 active; in the data active = normalized activity above about 1.9%;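 also: purified mutant Fbw7 with reduced substrate affinity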
An asterisk follows results filed as active; . = no result given; ! = not active in a repeat.

SMILES | GPR151 activ | TEAD-YAP inh | MITF inh | FBW7 act
O=C(O)CN=Cc1c(O)[nH]c(=S)[nH]c1=O | -1 | -1 | -6 | 0
CCCCOc1ccc(CN(C)C)cc1CN(C)C | 2 | -9 | -13 | 0
O=Cc1cn(Cc2cccc([N+](=O)[O-])c2)c2ccccc12 | -1 | 48* | -4 | -1
CCCCCCCCCCCCCC(=O)O[C@@H]1[C@@H](C)[C@@]2(O)[C@@H](C=C(CO)C[C@@]3(O)C(=O)C(C)=C[C@@H]23)C2C(C)(C)[C@@]21OC(C)=O (some centres undefined) | 0 | -9 | 10 | 0
CCCCn1c(=O)c(C(=O)Nc2ccc(C)cc2Br)c(O)c2ccccc21 | 2 | 2 | 4 | 0
CCN(CC)C1=NC(=[N+](CC)CC)c2ccccc21 | 0 | 74* | 22 | 1
Clc1cccc(CN2CCN(Cc3cccc(Br)c3)CC2)c1 | 0 | 10 | 50 | 0
COc1ccc(/C=C/c2cc(O)cc(O)c2)cc1 | -6 | 92* | -3 | 0
COC(=O)CC(CN)c1ccc(Cl)cc1 (centres undefined) | -1 | 0 | 4 | 0
Cc1ccc(C2=CCN(CC(=O)NC3CC3)CC2)o1 | 0 | -12 | 13 | 0
O=C(COc1ccc(Br)cc1)N1CCN(Cc2cccc(F)c2)CC1 | 0 | 1 | 38 | 0
Cc1c(O)c(O)cc2c1CC=C1[C@@]2(C)CC[C@@]2(C)C3C[C@](C)(C(=O)O)CC[C@]3(C)CC[C@]12C (some centres undefined) | -1 | 56* | -3 | 0
COc1cccc(C(c2c(O)[nH]c(=S)[nH]c2=O)N2CCOCC2)c1OC (centres undefined) | 0 | -12 | 9 | 0
O=C1CCN(C(=O)c2ccc(Cl)c(Cl)c2)CC1 | -1 | 9 | 11 | 0
O=C1NC(=S)N(c2ccccc2)C(=O)/C1=C/c1ccco1 | 3 | 9 | 66* | -1
COc1ccc2cc(-c3nc4ccccc4[nH]3)c(=N)oc2c1 | -9 | 65* | -15 | 0
Cc1ccc(-n2c(/C=C/c3ccccc3Br)nc3ccccc3c2=O)cc1 | 0 | 51* | -8 | 0
Cc1ccc2oc(C(=O)OC(C)C(C)CN(C)C)cc2c1 (centres undefined) | -2 | 17 | 10 | 2.5*
COc1ccccc1-n1c(/C=C/c2ccc(N(C)C)cc2)nc2ccccc2c1=O | 0 | -12 | -16 | 2.3*
CCN1CCN(c2ccc(NC(=O)C(Cl)(Cl)Cl)cc2)CC1 | -2 | -13 | -5 | 0
O=[N+]([O-])c1cccc(CN2CCN(Cc3ccccc3)CC2)c1 | -1 | 2 | 36 | 0
CN(C(=O)Cc1ccccc1)[C@H](CN1CCCC1)c1ccccc1 | 0 | . | 2 | 1.9*
O=c1cccc2n1CC1CC2CN(C(=S)Nc2ccccc2)C1 (centres undefined) | -2 | 10 | 4 | 1
O=C1C=C2C(=CCOC2O)O1 (centres undefined) | 0 | 39* | 29 | 0
C#CCOc1ccccc1/C=C/[N+](=O)[O-] | -2 | 46* | 2 | 0
SMILES | GPR151 activ | TEAD-YAP inh | MITF inh | FBW7 act
O=C(c1ccc2c(c1)ncn2-c1ccc(OCc2ccccc2)cc1)N1CCC2(CC1)OCCO2 | 2 | 42* | -2 | 0
O=c1c2cc(I)ccc2nc(/C=C/c2ccco2)n1-c1ccccc1 | 1 | -8 | 2 | 0
COc1ccc(N2CCN(Cc3ccccc3[N+](=O)[O-])CC2)cc1 | -1 | -11 | 57* | 0
CSc1ccc(CN2CCN(Cc3ccccc3Cl)CC2)cc1 | -2 | -5 | 33 | -1
NC(=O)C1CCN(/C=C2\C(=O)NC(=O)N(Cc3ccco3)C2=O)CC1 | -1 | 12 | 58* | 0
CCCCCC(=O)N1c2ccc(C)cc2C2CN(C)CCC21 (centres undefined) | -1 | 9 | 4 | 0
Cc1cc(C)[n+]2c(n1)sc1ccccc12 | -1 | -2 | 7 | 0
O=C(NC(=O)c1c(F)cccc1F)Nc1ccc(Cl)cc1 | 0 | -13 | 27 | 0
Fc1ccc(F)c(CN2CCN(Cc3ccccc3)CC2)c1 | 4 | -2 | -2 | 0
CO[C@@H]1C(O)[C@H](O[C@H]2CC[C@@]3(C=O)[C@H](CC[C@@H]4[C@@H]3CC[C@]3(C)[C@@H](C5=CC(=O)OC5)CC[C@]43O)C2)OC(C)[C@@H]1O (some centres undefined) | -1 | 101* | -4 | 0
CCCN1CCN(C(=O)COc2ccc(Cl)cc2C)CC1 | 1 | -3 | 4 | 0
O=c1cccc2n1CC1CC2CN(Cc2ccc(O)cc2)C1 (centres undefined) | 0 | 5 | -11 | 0
COc1ccc(O)c(CN2CCN(Cc3cccc(C)c3)CC2)c1 | 0 | -4 | 72* | 0
COc1ccc(-n2cnc3cc(C(=O)N4CCC5(CC4)OCCO5)ccc32)cc1 | 0 | 48* | 2 | 0
Cc1ccc(C=C2C(=O)NC(=S)NC2=O)o1 | 0 | 10 | 67* | 0
CCCCC[C@@H](/C=C/C=C\CCCCCCCC(=O)O)OO | 0 | . | -11 | .
O=[N+]([O-])c1cccc(Cl)c1NCCNc1ccc([N+](=O)[O-])c2cccnc12 | 0 | 3 | 8 | 0
CCN(CC)c1ccc(N=Cc2c(O)[nH]c(=O)[nH]c2=O)cc1 | -1 | 15 | 66* | 0
C[C@]12CC[C@H]3[C@@H](CC[C@]4(O)C[C@@H](O)CC[C@]34C=O)[C@@]1(O)CC[C@@H]2C1=CC(=O)OC1 | 1 | 101* | 18 | 0
COc1ccc(/C=C2\CCCc3c(-c4ccccc4)cc(-c4ccccc4)[n+](C)c32)cc1 | 1 | 92* | -3 | 0
CCOC(=O)C1C2NC(=S)N(c3ccccc3OC)C1(C)Oc1c(OCC)cccc12 (centres undefined) | -1 | -1 | 16 | 0
CC(=O)O[C@@H]1C[C@@]2(C)[C@H](c3ccoc3)C[C@H]3O[C@]32[C@]2(C)C(=O)C(O)=C3C(C)(C)C(=O)C=C[C@]3(C)C12 (some centres undefined) | 3 | 72* | 9 | 0
COc1cc(CN2CCNCC2)cc2c1OCO2 | 1 | -4 | 0 | 0
COc1ccc(O)c(CN2CCN(Cc3ccccc3Cl)CC2)c1 | -1 | -3 | 51* | 0
c1ccc2c(CCN3CCC(c4nc(-c5ccncc5)no4)CC3)c[nH]c2c1 | -1 | 0 | -3 | 0
CN1C(=O)NC(=O)/C(=C\c2cccc(Oc3ccccc3)c2)C1=O | -1 | 15 | 65* | 0
CN1CCN(Cc2ccccc2O)CC1 | 2 | 18 | 1 | 0
CN1CCN(c2ccc([N+](=O)[O-])cc2C(F)(F)F)CC1 | 1 | -2 | 5 | 0
COCCn1nnnc1CN1CCC(n2c(C)nc3cc(C(F)(F)F)ccc32)CC1 | 1 | -7 | -10 | 0
